Drawing on PubChem BioAssay, this text covers composite z-score and z-score for 7 compounds.

Test [1] concerns Plasmodium falciparum Sir2 (PF13_0152, Sir2A). As to the kind of experiment: Plasmodium falciparum Sir2A binding compounds – biochemical, small-molecule microarray, 635 nm fluorescence, primary screen (AID 1098).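 Further: score merges spot fluorescence intensity with its signal-to-noise ratio.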 To be noted: fluorescence 635 nm, higher = more signal.
The nature of test [2]: probe aDKK1 binding to arrayed compounds – biochemical, biotinylated probe, 635/667 nm fluorescence, primary screen (AID 1099).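 Further: score merges 667nm spot fluorescence with signal to noise across triplicate slides.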 The conditions noted are these: small-molecule microarray, higher = more signal.
Test [3] can be described thus: probe aCHRDL2 binding to arrayed compounds – biochemical, biotinylated probe, 635/667 nm fluorescence, primary screen (AID 1100). To be noted: small-molecule microarray, higher = more signal.
Test [4] in a line: change in splice reporter luminescence, either direction, cell-based, HEK293, spliceosome inhibition project, primary screen (AID 1101).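 Further: HEK293 cells carrying a splicing-competent luciferase reporter gene; test concentration not given here.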 The conditions noted are these: HEK293 splicing luciferase reporter, 24 h, higher = more signal, called active from +8 up or from −8 down.
Test [5] addresses Fibroblast growth factor 10 (Homo sapiens) (UniProt O15520). Briefly: compounds binding fibroblast growth factor 10 – biochemical, small-molecule microarray, 635 nm fluorescence, primary screen (AID 1102). To be noted: FGF10 binding, fluorescence 635 nm, higher = more signal.
Test [6] relates to glycogen synthase kinase-3 (GSK3A per assay name; protocol says GSK3B). As to the kind of experiment: compounds binding glycogen synthase kinase-3 – biochemical, small-molecule microarray, 635 nm fluorescence, GSK3A, primary screen (AID 1103). Further: the record names both GSK3A and GSK3B. The conditions noted are these: fluorescence 635 nm, higher = more signal.
The target in test [7] is Epidermal growth factor receptor (Homo sapiens) (UniProt P00533). Briefly: compounds binding epidermal growth factor receptor – biochemical, small-molecule microarray, 635 nm fluorescence, primary screen (AID 1104).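 Further: score merges 667 nm emission intensity with spot signal to noise over triplicate slides.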 To be noted: EGFR binding, higher = more signal.
Chain of Epidermal growth factor receptor (Homo sapiens) (P00533 whole entry, looked up): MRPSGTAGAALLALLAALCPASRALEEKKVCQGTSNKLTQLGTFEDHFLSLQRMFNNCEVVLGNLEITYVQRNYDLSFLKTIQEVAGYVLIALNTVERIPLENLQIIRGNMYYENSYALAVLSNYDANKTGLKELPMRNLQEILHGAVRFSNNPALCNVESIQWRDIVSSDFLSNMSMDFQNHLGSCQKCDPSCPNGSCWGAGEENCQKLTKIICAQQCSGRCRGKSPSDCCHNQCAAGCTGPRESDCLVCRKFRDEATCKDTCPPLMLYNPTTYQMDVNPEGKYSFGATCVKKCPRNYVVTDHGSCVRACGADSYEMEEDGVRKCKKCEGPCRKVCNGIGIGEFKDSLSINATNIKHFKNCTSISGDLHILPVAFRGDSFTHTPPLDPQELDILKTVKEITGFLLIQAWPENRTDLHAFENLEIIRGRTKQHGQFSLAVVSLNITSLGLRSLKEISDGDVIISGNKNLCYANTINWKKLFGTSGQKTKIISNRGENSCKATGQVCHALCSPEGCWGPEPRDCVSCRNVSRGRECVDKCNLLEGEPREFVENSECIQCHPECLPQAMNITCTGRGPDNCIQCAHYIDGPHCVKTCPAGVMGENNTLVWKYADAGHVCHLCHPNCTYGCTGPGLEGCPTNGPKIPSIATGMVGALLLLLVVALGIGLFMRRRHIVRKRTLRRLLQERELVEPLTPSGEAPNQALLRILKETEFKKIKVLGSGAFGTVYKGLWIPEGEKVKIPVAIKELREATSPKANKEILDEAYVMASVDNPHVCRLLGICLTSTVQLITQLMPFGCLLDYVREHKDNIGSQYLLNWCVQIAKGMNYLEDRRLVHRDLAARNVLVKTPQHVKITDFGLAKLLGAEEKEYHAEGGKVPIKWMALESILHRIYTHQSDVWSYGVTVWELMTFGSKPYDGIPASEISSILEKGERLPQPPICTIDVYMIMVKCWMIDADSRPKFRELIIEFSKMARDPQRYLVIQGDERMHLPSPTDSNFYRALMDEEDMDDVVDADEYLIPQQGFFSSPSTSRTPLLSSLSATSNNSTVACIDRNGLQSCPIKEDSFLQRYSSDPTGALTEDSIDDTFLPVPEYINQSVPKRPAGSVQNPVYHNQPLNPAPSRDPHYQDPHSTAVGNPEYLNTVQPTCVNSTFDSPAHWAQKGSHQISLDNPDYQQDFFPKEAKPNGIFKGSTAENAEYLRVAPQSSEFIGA
The target of test [8] is Follistatin-related protein 3 (Homo sapiens) (UniProt O95633). Briefly: compounds binding follistatin-related protein 3 – biochemical, small-molecule microarray, 635 nm fluorescence, primary screen (AID 1105).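 Further: score merges emission near 667 nm and signal to noise per printed spot across three slides.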 The conditions noted are these: FSTL3 binding, higher = more signal.
Chain of Follistatin-related protein 3 (Homo sapiens) (O95633 whole entry, looked up): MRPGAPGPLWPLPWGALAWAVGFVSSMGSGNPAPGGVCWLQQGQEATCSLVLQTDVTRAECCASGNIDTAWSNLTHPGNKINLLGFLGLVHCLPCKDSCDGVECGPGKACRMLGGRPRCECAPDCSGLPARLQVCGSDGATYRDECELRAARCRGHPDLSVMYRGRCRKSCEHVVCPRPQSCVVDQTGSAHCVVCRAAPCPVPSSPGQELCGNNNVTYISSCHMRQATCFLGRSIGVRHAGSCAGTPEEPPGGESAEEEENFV
Test [9] deals with Dickkopf-related protein 1 (Homo sapiens) (UniProt O94907). Briefly: small molecules binding DKK1 protein – biochemical, small-molecule microarray, 635 nm fluorescence scan, primary screen (AID 1106).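 Further: score merges emission near 667 nm with signal to noise over three replicate slides.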 The conditions noted are these: higher = more signal.
Chain of Dickkopf-related protein 1 (Homo sapiens) (O94907 whole entry, looked up): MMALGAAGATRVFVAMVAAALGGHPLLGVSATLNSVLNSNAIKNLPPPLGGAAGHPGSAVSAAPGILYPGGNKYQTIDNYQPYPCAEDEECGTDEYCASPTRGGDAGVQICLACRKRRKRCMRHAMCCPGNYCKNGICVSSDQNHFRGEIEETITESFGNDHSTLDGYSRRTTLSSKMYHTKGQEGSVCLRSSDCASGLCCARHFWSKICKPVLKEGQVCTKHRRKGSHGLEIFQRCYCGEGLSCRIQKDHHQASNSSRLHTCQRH
Test [10] deals with Inhibin beta A chain (activin A). Briefly: small molecules binding activin A – biochemical, small-molecule microarray, 635 nm fluorescence scan, primary screen (AID 1107).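 Further: mouse activin A protein probed at 4.33 µg/mL on printed slides; score merges bound-protein fluorescence near 667 nm with spot signal-to-noise.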 The conditions noted are these: INHBA, higher = more signal.
In test [11] the test system is Human papillomavirus type 1a protein E7 (residues 44-93). Briefly: small molecules binding HPV E7 44-93 – biochemical, small-molecule microarray, residues 44-93, 635 nm fluorescence, primary screen (AID 1108).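 Further: E7 fragment applied at 1 µg/mL in TBST for 1 h at 4 C; score combines spot fluorescence with its signal to noise ratio.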 To be noted: fluorescence 635 nm, higher = more signal.
The nature of test [12]: hepatitis C replication reporter changes, two-sided – Huh7 cells, luciferase reporter, HCV replication inhibitor project, primary screen (AID 1109).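 Further: huh7 hepatoma cells harbouring a luciferase neomycin HCV replicon reporter; luciferase luminescence as measure of HCV replicon replication; test concentration not given here.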 To be noted: Huh7 HCV replicon luciferase reporter, 48 h; higher = more signal.
Test [13] deals with Left-right determination factor 2 (Homo sapiens) (UniProt O00292). As to the kind of experiment: small molecules binding LEFTY2 protein – biochemical, small-molecule microarray, 635 nm fluorescence scan, primary screen (AID 1110). To be noted: higher = more signal.
Chain of Left-right determination factor 2 (Homo sapiens) (O00292 whole entry, looked up): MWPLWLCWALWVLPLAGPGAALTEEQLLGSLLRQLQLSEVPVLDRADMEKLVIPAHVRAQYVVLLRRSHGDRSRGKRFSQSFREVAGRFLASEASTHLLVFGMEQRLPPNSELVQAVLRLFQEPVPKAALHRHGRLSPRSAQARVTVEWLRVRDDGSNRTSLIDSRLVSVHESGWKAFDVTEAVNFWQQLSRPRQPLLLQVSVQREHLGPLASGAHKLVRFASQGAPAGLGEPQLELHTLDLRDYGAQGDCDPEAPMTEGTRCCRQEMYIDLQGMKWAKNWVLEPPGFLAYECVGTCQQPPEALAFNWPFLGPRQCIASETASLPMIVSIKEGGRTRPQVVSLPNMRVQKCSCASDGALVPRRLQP
Test [14] has as its target Calmodulin-1 (Homo sapiens) (UniProt P0DP23). As to the kind of experiment: small molecules binding calmodulin-1 with EGTA – biochemical, small-molecule microarray, Cy5-labelled CALM1, profiling panel (AID 1111).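 Further: labelled calmodulin applied in Tris saline Tween buffer holding calcium plus EGTA and DTT.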 To be noted: Cy5-CALM1 binding fluorescence, higher = more signal.
Test [15] has the same target. As to the kind of experiment: small molecules binding Ca-loaded calmodulin-1 – biochemical, small-molecule microarray, Cy5-labelled CALM1, plus calcium, artefact control for SMM control-protein annotation, profiling panel (AID 1112).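 Further: score merges spot fluorescence with signal to noise from triplicate slides.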 The conditions noted are these: Cy5-CALM1 binding fluorescence, higher = more signal.
Test [16] is described as follows: probe aWnt5a binding to arrayed compounds – biochemical, biotinylated probe, 635/667 nm fluorescence, primary screen (AID 1113).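 Further: score merges 667 nm fluorescence intensity with signal-to-noise per printed feature.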 The conditions noted are these: small-molecule microarray, higher = more signal.
The nature of test [17]: probe aShh binding to arrayed compounds – biochemical, biotinylated probe, 635/667 nm fluorescence, primary screen (AID 1114).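 Further: probe is biotin-labelled aShh protein from a stem cell growth factor screen; measures binding of labelled protein to compounds printed on the slide; score merges feature fluorescence at 667 nm with signal-to-noise.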 The conditions noted are these: small-molecule microarray, higher = more signal.
Test [18] in a line: probe aNog binding to arrayed compounds – biochemical, biotinylated probe, 635/667 nm fluorescence, primary screen (AID 1115).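 Further: probe is biotinylated aNog protein used at 0.15 µg/mL for 1 h at 4 C; z-score combines 667 nm fluorescence of each spot with its signal to noise.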 To be noted: small-molecule microarray, higher = more signal.
For test [19], the target named is Torsin-1A-interacting protein 1 (Homo sapiens) (UniProt Q5JTV8). As to the kind of experiment: compound microarray binding of lysate hLAP1 – cell lysate, small-molecule microarray, COS7 lysate, 635/667 nm fluorescence, primary screen (AID 1116). The conditions noted are these: 635 nm fluorescence, higher = more signal.
Chain of Torsin-1A-interacting protein 1 (Homo sapiens) (Q5JTV8 whole entry, looked up): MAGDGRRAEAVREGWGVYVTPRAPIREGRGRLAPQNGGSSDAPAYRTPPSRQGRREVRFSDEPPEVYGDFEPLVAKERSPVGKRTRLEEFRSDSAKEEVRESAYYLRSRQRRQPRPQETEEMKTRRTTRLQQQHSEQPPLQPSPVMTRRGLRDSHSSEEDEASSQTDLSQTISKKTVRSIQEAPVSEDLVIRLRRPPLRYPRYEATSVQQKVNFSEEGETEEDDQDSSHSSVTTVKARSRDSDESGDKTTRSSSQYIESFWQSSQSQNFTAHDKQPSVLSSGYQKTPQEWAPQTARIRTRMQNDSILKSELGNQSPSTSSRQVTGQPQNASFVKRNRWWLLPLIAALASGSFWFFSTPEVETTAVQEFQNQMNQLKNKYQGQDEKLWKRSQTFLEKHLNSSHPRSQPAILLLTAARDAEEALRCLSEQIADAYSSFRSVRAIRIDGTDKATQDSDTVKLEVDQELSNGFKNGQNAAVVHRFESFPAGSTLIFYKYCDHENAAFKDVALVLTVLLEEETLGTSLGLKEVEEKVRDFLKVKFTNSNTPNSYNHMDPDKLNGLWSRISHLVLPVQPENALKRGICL
In test [20] the target is Alpha-bungarotoxin (Bungarus multicinctus) (UniProt P60615). Briefly: compounds binding labelled alpha-BTX control protein – biochemical, small-molecule microarray, Alexa647 label, 635/667 nm fluorescence, artefact control for SMM control protein annotation, profiling panel (AID 1117). The conditions noted are these: alpha-BTX-A647 binding fluorescence, higher = more signal.
Chain of Alpha-bungarotoxin (Bungarus multicinctus) (P60615 whole entry, looked up): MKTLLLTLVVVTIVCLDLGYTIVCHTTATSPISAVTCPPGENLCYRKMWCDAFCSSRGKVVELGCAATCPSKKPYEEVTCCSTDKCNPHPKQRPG

Calls of active or inactive are those of the source.

Chain of Fibroblast growth factor 10 (Homo sapiens) (O15520 whole entry, looked up): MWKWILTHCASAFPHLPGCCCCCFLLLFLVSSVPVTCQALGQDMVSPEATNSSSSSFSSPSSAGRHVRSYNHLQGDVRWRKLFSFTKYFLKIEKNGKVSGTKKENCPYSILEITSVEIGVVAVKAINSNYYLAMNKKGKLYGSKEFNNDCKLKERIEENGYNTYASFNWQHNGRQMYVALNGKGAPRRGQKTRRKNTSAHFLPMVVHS

Consider `Cc1ccc(S[C@]2(C(=O)NCCCN(C)C)CC(=O)N(Cc3ccccc3C(F)(F)F)[C@@H]2c2ccc(CO)cc2I)cc1`, for which the composite z-score is 1.18 in test [1]; -0.473 in [2]; -0.464 in test [3]; -0.54 in [5]; -0.605 in [6]; -1.04 in test [7]. The composite z-score in test [8] was -0.402; in test [9], -1.25; in test [10], 0.812; in [11], 0.545; in test [13] it was -1.17; in test [14], -0.252. For the same compound, the composite z-score in [15] is 0.236; in test [16], 0.264; in [17] it was -0.403; in test [18], 1.27; in test [19], 0.28; in test [20], -0.0365. Besides, the z-score in [4] was -0.425 (inactive); in test [12], -2.37.

As for `CC1CC/C=C\[C@H]2OC34C=CCN(CCN5CCOCC5)C(=O)[C@H]3N(CCCO)C(=O)[C@@H]4C2C(=O)O1` (stereo not given in full), the composite z-score in test [1] was 0.367; in test [2], -0.399; in test [3] it was -0.141; in [5] it was -0.188; in test [6], -0.0682; in [7], -0.555. The composite z-score is -0.59 in test [8]; -0.235 in test [9]; 1.39 in test [10]; -0.591 in test [11]; -0.573 in test [13]; -0.589 in test [14]. Besides, the composite z-score in test [15] is -0.565; in test [16], -0.192; in test [17] it was -0.214; in test [18], 0.144; in test [19] it was -0.181; in test [20], -1.02. In addition, the z-score in test [4] was 0.316 (inactive); in [12], -0.945.

Regarding `CC1CC/C=C\[C@H]2OC34C=CCN(Cn5nnc6ccccc65)C(=O)[C@H]3N(CCCCCCO)C(=O)[C@@H]4C2C(=O)O1` (stereo not given in full), the composite z-score in test [1] is 0.765; in test [2], -0.252; in test [3], 0.794; in test [5], -0.835; in test [6], -0.759; in [7], -0.951. The composite z-score in [8] was -1.23; in test [9] it was -1.36; in [10], -0.306; in test [11] it was -0.0257; in test [13], -1.7; in [14], 0.259. Besides, the composite z-score in test [15] was 0.659; in test [16], -0.232; in test [17], -0.0709; in [18], 0.0021; in test [19] it was 0.145; in [20], -0.551. Also, the z-score was 0.468 (inactive) in test [4] and 0.0151 in test [12].

`COc1ccc(C(=O)Nc2cccc(CN3C(=O)[C@@]4(O[C@@H](CC(=O)N5CCC[C@H]5CO)[C@H]([Si](C)(C)c5ccc(OC)cc5)[C@H]4C)c4ccccc43)c2)cc1`: the composite z-score in test [1] was 1.21; in [2] it was -0.0379; in test [3], -0.183; in [5], 0.43; in test [6], 0.744; in test [7] it was 0.527. Further, the composite z-score in test [8] turned out to be 0.839; in test [9], 0.496; in [10] it was 0.182; in [11], 0.843; in test [13], 0.801; in test [14], 1.26. The composite z-score was 0.78 in test [15]; -0.0643 in test [16]; -0.142 in test [17]; -0.138 in test [18]; 1.72 in test [19]; 2.08 in test [20]. Further, the results for the z-score in test [4] and in [12] were 1 (inactive) and -3.13, respectively.

Take `C=C(COC)C(=O)CC[C@@H](OC(C)=O)c1ccccc1OCCO`: the composite z-score was 1.29 in [1]; -0.232 in test [2]; 0.313 in test [3]; 1.53 in [5]; -0.0163 in test [6]; -0.0143 in [7]. The composite z-score is 0.209 in test [8]; -0.306 in test [9]; 1.38 in test [10]; 0.0358 in test [11]; 0.325 in [13]; -0.85 in test [14]. The composite z-score was -0.976 in test [15]; -0.175 in test [16]; -0.0626 in [17]; 0.493 in [18]; 1.28 in test [19]; 0.0746 in test [20]. Moreover, the figures for the z-score in test [4] and in [12] were 1.34 (inactive) and -2.72, respectively.

For `COc1ccc([Si](C)(C)[C@H]2[C@H](CC(=O)N3CCC[C@H]3CO)O[C@@]3(C(=O)N(Cc4ccc(N5CCCCC5=O)cc4)c4ccccc43)[C@@H]2C)cc1`, the composite z-score in test [1] was 1.17; in [2], -0.28; in test [3], -0.466; in [5], 1.18; in test [6] it was 1.09; in [7], 0.639. The composite z-score in test [8] was found to be 1.23; in test [9], 0.863; in test [10], 0.704; in test [11], 1.4; in [13], 0.721; in test [14], 0.441. Further, the composite z-score in test [15] is -0.393; in test [16] it was -0.0239; in test [17], 0.0639; in test [18], 1.32; in test [19], 1.15; in test [20] it was 1.62. Besides, the z-score is -1.16 (inactive) in test [4] and -1.46 in test [12].

As to `CO[C@H]1O[C@H](CO)[C@@H](OC(=O)Nc2ccccc2-c2ccccc2)[C@H](OC(=O)Nc2ccccc2)[C@H]1OC(=O)Nc1ccccc1`, the composite z-score in test [1] stood at 1.43; in [2] it was 0.821; in [3], 0.886; in test [5], 1.45; in test [6], 1.33; in test [7], 0.41. Also, the composite z-score in [8] stood at 1.41; in [9], 0.993; in [10] it was 0.352; in test [11], 0.922; in test [13], 0.732; in test [14], 1.27. Also, the composite z-score was -0.144 in [15]; 0.169 in [16]; 0.269 in test [17]; 0.225 in test [18]; 1.07 in test [19]; 1.64 in [20]. Further, the z-score in [4] is -0.299 (inactive); in [12] it was -2.49.
